High-throughput results deposited in PubChem BioAssay by several laboratories.
Most compounds without a hit are left out; they make up all but 32% or so of the library.
CYP2C9 activ = human CYP2C9 activators, primary screen, biochemical, luminescence; Cytochrome P450 2C9 (Homo sapiens), P11712; hit rate 1.4% among 96,000; recombinant CYP2C9, luciferin-H conversion; hits give high values; factor 1 = untreated enzyme, 0 = blocked; activation factor at 5 µM;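 active means activation factor of 2 or more for CYP2C9 at a 5 µM dose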
CYP2C19 activ = human CYP2C19 activators, primary screen, biochemical, luminescence; AID 1025, 2008; Cytochrome P450 2C19 (Homo sapiens), P33261; activation factor at 5 µM; recombinant CYP2C19, luciferin-H EGE luminescence; hits give high values; 0 = fully inhibited enzyme, 1 = untreated enzyme; 96,000 tested, under 10 active;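 active means activation factor of at least 2 at 5 µM in the primary screen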
Target sequence (P33261 whole entry, looked up): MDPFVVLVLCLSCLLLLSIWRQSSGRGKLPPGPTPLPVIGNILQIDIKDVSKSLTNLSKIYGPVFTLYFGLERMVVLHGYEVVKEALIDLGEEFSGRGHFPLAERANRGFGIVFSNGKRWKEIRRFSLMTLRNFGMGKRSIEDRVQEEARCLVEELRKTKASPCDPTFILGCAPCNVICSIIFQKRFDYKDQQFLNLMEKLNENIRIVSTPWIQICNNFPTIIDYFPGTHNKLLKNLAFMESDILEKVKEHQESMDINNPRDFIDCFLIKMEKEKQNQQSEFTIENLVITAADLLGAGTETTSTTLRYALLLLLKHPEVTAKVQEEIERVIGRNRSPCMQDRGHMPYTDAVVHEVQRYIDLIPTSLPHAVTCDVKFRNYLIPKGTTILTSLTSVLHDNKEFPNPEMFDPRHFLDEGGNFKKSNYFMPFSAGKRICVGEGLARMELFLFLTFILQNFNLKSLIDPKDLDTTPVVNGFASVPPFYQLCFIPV
PostGolgi ctrl = growth inhibition of yeast control strain, primary screen, counter-screen for post-Golgi transport modulator project; AID 738, 2007; hit rate 5% among 98,000; efflux-deficient yeast background strain, growth absorbance A615, 16 h; inhibition, % at 10 µM
PostGolgi yeast = phenotypic screen on post-Golgi transport, primary screen; post-Golgi transport phenotypic cell assay; inhibition, % at 10 µM; hit rate 0.9% among 98,000; AID 739, 2007;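 further: yeast cells grown in 1536-well plates; yeast grown about 18 h at 30C before absorbance read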
CYP2C9 inhib = blockers of cytochrome P450 2C9 activity – biochemical, luminescence, ADME assay, primary screen | CYP2C9 Supersomes, luciferin-H conversion | inhibition, % at 5 µM | hit rate 20% among 96,000 | AID 777, 2007;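 active means blocking of liver enzyme CYP2C9 beyond about 50% at 5 µM, limit read from the data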
CYP2C19 inh = blockers of cytochrome P450 2C19 activity – biochemical, luminescence, ADME assay, primary screen. P33261. CYP2C19 Supersomes, luciferin-H EGE luminescence, 30 min. inhibition, % at 5 µM. hit rate 21% among 96,000. AID 778, 2007;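 active means CYP2C19 inhibition above a set limit at 5 µM in the primary screen, cut at about 50% in these data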
Of the large screens only hits and unclear results are named; the others gave an inactive call. Unless noted, no stated cut-off is given here; in the data, active means inhibition above about 30%; inactive means the rest.

CCOC(=O)c1cn2cccnc2n1	none
O=C(Cc1ccccc1)N/N=C/c1ccc([N+](=O)[O-])s1	none
CCOC(=O)CC(=O)CSCC(=O)Nc1ccc(C)cc1	CYP2C19 inh 53.7
Cc1cccc(C(=O)NNC(=O)c2ccc(Cl)cc2)c1O	CYP2C9 activ 2.9, CYP2C19 inh 50.3
Cc1nn(C)cc1NC(=O)CCSc1nc(-c2ccco2)cc(C(F)(F)F)n1	none
Cc1c(C#N)c2ncn(Cc3ccccc3)c(=O)c2n1-c1ccccc1	CYP2C9 inhib 63
Cc1ccc(S(=O)(=O)C2(C(=O)Nc3ccc4c(c3)OCO4)CC2)cc1	CYP2C9 inhib 83, CYP2C19 inh 87
CCCC(c1nnnn1CC(=O)OCC)N(Cc1cc2c(C)cc(C)cc2[nH]c1=O)C1CCCC1 (stereo not drawn)	none
COc1ccc(Cl)cc1NC(=O)C12CCC(C)(C(=O)O1)C2(C)C (stereo not drawn)	CYP2C19 inh 83
COc1cccc(CNCCSc2nnnn2C)c1OC	CYP2C19 inh 77.2
CCCCn1c(=O)[nH]c(=O)c2c1nc(CN1C(=O)c3ccccc3S1(=O)=O)n2CCC	CYP2C9 inhib 97.9, CYP2C19 inh 80.0
COc1cc(Cl)ccc1NC(=O)COc1ccccc1C(=O)N1CCN(c2ccc(O)cc2)CC1	CYP2C9 inhib 82, CYP2C19 inh 79
CCOC(=O)c1ccc(NC2OC(=O)c3ccccc32)cc1 (stereo not drawn)	none
Cc1nc(Oc2ccc(Cl)cc2)c2oc3ccccc3c2n1	none
CN(c1ccccc1)S(=O)(=O)c1ccc(C(=O)OCC(=O)NCc2ccco2)cc1	CYP2C9 inhib 94, CYP2C19 inh 97
O=[N+]([O-])c1cccc(/C=C/c2nc(C=Nc3ccccc3)c(O)o2)c1	none
O=C(CSc1nnc(-c2ccc(O)cc2)n1Cc1ccco1)N1CCc2ccccc2C1	CYP2C9 inhib 50, CYP2C19 inh 62
CC(=O)c1c(C)[nH]c(C(=O)NCCN2CCC(C)CC2)c1C	none
O=C(Cn1ncc2c(=O)oc3ccccc3c21)N1CCCN(Cc2ccccc2F)C1	none
O=C1CC2CS(=O)(=O)CC2N1C1CCCCC1 (stereo not drawn)	none
O=C(O)c1cccc(CSc2nnc(COc3ccccc3)o2)c1	none
O=C(CCn1c(=O)[nH]c2ccsc2c1=O)N1CCN(c2cccc(Cl)c2)CC1	CYP2C9 inhib 71.4
CCC(=O)NCCNc1nc2cc(C)c(C)cc2cc1C#N	CYP2C9 inhib 71.5, CYP2C19 inh 50.2
NC(=O)CSc1nnc(Cn2c(=O)sc3ccccc32)n1-c1ccccc1	none (no result: CYP2C9 activ, CYP2C19 activ, CYP2C9 inhib, CYP2C19 inh)
COc1ccc(N(CC(=O)Nc2cccc(SC)c2)S(C)(=O)=O)cc1	CYP2C9 inhib 89, CYP2C19 inh 94
CCOC(=O)c1c(C)nc2sc3c(=O)n(-c4ccc(OC)cc4)cnc3c2c1-c1ccc(OC)cc1	CYP2C9 inhib 80.3, CYP2C19 inh 74.3
Cc1nc2ccccc2cc1OCc1ccc(Cl)cc1	PostGolgi ctrl 35.8
Cc1oc2c(c(=O)c1C)C(=O)CC(c1ccccc1)C2 (stereo not drawn)	none
CCCCN(Cc1cc2ccccc2[nH]c1=O)C(=O)c1ccccn1	none
COc1ccc(-n2nnc3c(SCC(=O)NCC4CCCO4)ncnc32)cc1 (stereo not drawn)	none
O=C1c2ccccc2C(=O)N1Cc1nn2c(-c3ccc(Cl)cc3)nnc2s1	none (no result: PostGolgi ctrl, PostGolgi yeast)
CCc1nnc(N2C(=O)c3cccc4cccc(c34)C2=O)s1	none
O=C(NCc1ccccc1)c1ccc(F)c(S(=O)(=O)N2CCOCC2)c1	none
Cc1occc1-c1nnc(SCC(=O)NCC2CCCO2)n1C (stereo not drawn)	none
CCN(CC)c1ccc(NC(=O)COc2ccc(C)cc2)cc1	CYP2C19 inh 65.7 (no result: PostGolgi ctrl, PostGolgi yeast)
CCCN(CC1CC1)c1nc(N)c2c(N)nc(OC)cc2c1C#N	PostGolgi ctrl 35
Fc1ccccc1CN1CCCCCCC1	none
Cc1ccc(C(=O)NC(C)(COc2nonc2C)COc2nonc2C)cc1	CYP2C9 inhib 72, CYP2C19 inh 94
CCOc1ccc(N2C(=O)CC(N3CCN(C(=O)CN4CCCC4)CC3)C2=O)cc1 (stereo not drawn)	none
Cc1oc(-c2ccccc2)cc1C(=O)Nc1cccc2ccccc12	PostGolgi ctrl 30
CC(C(=O)Nc1ccc(S(=O)(=O)N2CCCC2)cc1)N1CCN(C(=O)c2ccco2)CC1 (stereo not drawn)	CYP2C9 inhib 63.8
COc1cccc(NC(=O)CN(c2cccc(C(F)(F)F)c2)S(C)(=O)=O)c1	CYP2C9 inhib 70, CYP2C19 inh 88
O=C(Nc1ccccc1)N(Cc1ccc2c(c1)OCO2)Cc1nc2ccccc2c(=O)[nH]1	CYP2C9 inhib 60
COc1cc2ncnc(NCc3ccc(C)cc3)c2cc1OC	CYP2C19 inh 62.6
COC(=O)CN(c1cccc(OC)c1)S(C)(=O)=O	none
O=C(CN1CCN(S(=O)(=O)c2ccc(Cl)cc2)CC1)Nc1ccc(F)cc1F	none
Fc1ccc(NCc2nnc(SCc3nnc(-c4ccccc4)o3)n2Cc2ccccc2)cc1	PostGolgi yeast 46.2, CYP2C9 inhib 68.5, CYP2C19 inh 78.6
COCCCNC(=S)NC1CC2CCCC(C1)N2Cc1cccs1 (stereo not drawn)	none
O=C(Nc1cccnc1)c1ccc(COc2cc(Cl)ccc2Cl)o1	PostGolgi ctrl 60, CYP2C9 inhib 60, CYP2C19 inh 74
O=C(CCn1cccc1)Nc1cc(F)ccc1F	none
O=C(O)CCSCC(=O)c1ccc2c(c1)OCCO2	none
O=C(OCCCCN1C(=O)c2ccccc2C1=O)c1ccc(S(=O)(=O)N2CCCC2)cc1	none
Cc1ccc(CN2C(=O)CCC2C(=O)NC2CCCC2)cc1 (stereo not drawn)	none
CC(C(=O)NC1CCCc2ccccc21)N1CCN(Cc2ccc3c(c2)OCO3)CC1 (stereo not drawn)	none
O=C(CSc1ccsc1[N+](=O)[O-])NCCc1ccccc1	CYP2C9 inhib 55
CN1CCN(C(=O)c2ccc3ccccc3c2)CC1	none
COc1ccc(C(=O)N(CN2CCCC2=O)c2nccs2)cc1OC	none
CCC(C)OC(=O)c1[nH]c2c(c1C)C(=O)CC(c1ccc(N(C)C)cc1)C2 (stereo not drawn)	CYP2C9 inhib 53.4, CYP2C19 inh 67.9
O=c1[nH]c2cc3c(cc2cc1CN(CCc1ccccc1)Cc1nnnn1C1CCCC1)OCCO3	none
c1ccc2c(c1)oc1c(Nc3ccc4c(c3)OCO4)ncnc12	CYP2C19 inh 53.7
CCOC(=O)N1CCN(C(=O)c2cn(CC)c3cc(N4CCN(C)CC4)c(F)cc3c2=O)CC1	none (no result: CYP2C9 activ, CYP2C19 activ, CYP2C9 inhib, CYP2C19 inh)
CCC(C)NC(=O)CSc1nc(-c2cccs2)cc(C(F)(F)F)n1 (stereo not drawn)	CYP2C9 inhib 88.5, CYP2C19 inh 97.2
CCOC(=O)C1CCCN(C(=O)CNC(=O)Cn2ccc3ccccc3c2=O)C1 (stereo not drawn)	none
Nc1nc(SCc2ccccc2Cl)nc2nc3c(cc12)CCCC3	none
COC(=O)Cn1cnc(=O)c(C#N)c1/C=C/N(C)C	none
Cc1cc(C(=O)CN2C(=O)c3ccccc3S2(=O)=O)c(C)n1CC1CCCO1 (stereo not drawn)	none
